# Screening data from PubChem.
# Hits are enriched below; roughly 7.4% of the tested compounds scored in any of these assays.
# Rab9 prom act = activates the Rab9 promoter | Huh7 Rab9 promoter-luciferase reporter, luminescence, 24 h | Potency, µM (top dose mostly 9.22 µM), actives largely listed as activators | 320,000 tested, 2.8% active | AID 485297; also: nearly all actives have a fitted effect of over 60% in size
#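 Huh7 reporter line, Rab9 promoter upstream of luciferase. Compound exposure 24 h at 37 °C in reduced-serum medium with 10% FBS. Read-out: luminescence.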
# NPC1 prom act = NPC1 promoter activation; Huh7 NPC1 promoter luciferase reporter, 24 h; Potency, µM (top dose mostly 9.22 µM), hits mostly activators; 320,000 tested, 2.4% active; also: nearly all actives have a fitted effect of over 60% in size
#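 Luminescence from an NPC1 promoter-driven luciferase reporter in stably transfected Huh7 cells was measured after 24 h compound treatment at 37 °C, followed by 10 min ambient incubation with luciferase detection reagent.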
# SMN2 splice up = enhancers of SMN2 splice variant expression | AID 1458 | 210,000 tested, 2.8% active | HEK293 SMN2-luciferase splicing reporter, luminescence, 30-36 h | Potency, µM (doses to about 46.1 µM), hits mostly activators; also: nearly all actives have a fitted effect of over 55% in size
#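 HEK293 cells carry an SMN2 minigene-luciferase reporter in which exon 7 inclusion puts luciferase in frame. Cells were seeded at 2000 cells/well, attached for 10-12 hours, then exposed to compounds for 30-36 hours at 37C before ONE-Glo luminescence.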
# ELG1 genotoxic = genotoxicity induction in ELG1-luciferase HEK293T cells; HEK293T ELG1-luciferase reporter, luminescence, 16 h; Potency, µM (highest dose often 46 µM), actives largely listed as activators; 330,000 tested, 1.3% active; also: nearly all actives have a fitted effect of over 60% in size
#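 After overnight (16 hr) compound treatment at 37 °C, ELG1-luciferase HEK293T cells were lysed with ONE-Glo; luminescence quantified 30 min later at room temperature.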
# FLuc modulator = inhibits or activates purified firefly luciferase, miR-21 counter-screen; 360,000 tested, 6.9% active; AID 588342; Potency, µM (titrated, usually from 57.5 µM), usual class: inhibitors; purified FLuc, Km substrates, luminescence inhibition; also: nearly all actives have a fitted effect of over 55% in size
# Target sequence (P08659 whole entry, looked up): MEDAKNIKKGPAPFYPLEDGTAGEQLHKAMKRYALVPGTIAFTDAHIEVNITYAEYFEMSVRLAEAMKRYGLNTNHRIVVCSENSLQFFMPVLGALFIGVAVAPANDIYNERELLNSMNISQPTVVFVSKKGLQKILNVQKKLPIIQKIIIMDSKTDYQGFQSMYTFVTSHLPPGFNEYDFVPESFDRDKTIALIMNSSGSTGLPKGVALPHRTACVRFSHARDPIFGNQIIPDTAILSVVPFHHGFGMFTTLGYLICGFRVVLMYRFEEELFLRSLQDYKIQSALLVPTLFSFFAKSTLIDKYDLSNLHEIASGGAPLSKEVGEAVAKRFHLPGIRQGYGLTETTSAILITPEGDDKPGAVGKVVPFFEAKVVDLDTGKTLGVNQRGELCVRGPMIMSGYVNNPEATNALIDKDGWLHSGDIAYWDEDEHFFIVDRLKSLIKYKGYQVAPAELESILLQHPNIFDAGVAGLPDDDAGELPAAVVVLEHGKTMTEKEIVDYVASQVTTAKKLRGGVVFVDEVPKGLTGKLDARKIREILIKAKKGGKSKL
#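 Purified P. pyralis luciferase, 10 nM final, with Km-level 10 uM D-luciferin and 10 uM ATP in 50 mM Tris acetate pH 7.5, 10 mM Mg acetate, 0.01% Tween-20, 0.05% BSA; 6-point qHTS titration about 60 µM downward; luminescence read.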
# Hits are given with their value; - = inactive; ? = inconclusive; . = not tested or not shown; [ ] = another dose, or the depositor's remark. Calls follow the shape of the dose curve; as a rule, active = well fitted curve in the direction sought with a large enough effect; inconclusive = small, poorly fitted or top-dose-only effect, or another doubt; inactive = no such curve, though single readings can be large; an effect the other way counts as inactive or inconclusive.
SMILES,Rab9 prom act,NPC1 prom act,SMN2 splice up,ELG1 genotoxic,FLuc modulator
Cc1ccc(CC(=O)O/N=C(\N)c2ccccn2)cc1,?,4.5µM,.,?,4.8µM
COCCn1c(=O)c(-c2cc(F)cc(F)c2)nc2cnc(OC)nc21,.,.,-,.,.
Cc1cc(C)c2c(=O)cc(C(=O)Nc3c(C)n(C)n(-c4ccccc4)c3=O)oc2c1,.,.,-,.,-
COc1ccc(/C(N)=N/OC(=O)c2ccco2)cc1,0.35µM,0.5µM,6.3µM,0.46µM,0.95µM
COC(=O)Cn1c(=O)c2cccn2c2cccnc21,.,.,-,.,-
CC(C)N(Cc1ccccc1)C(=O)c1cc2ccc3cccnc3c2[nH]1,.,.,.,.,19µM
CN(C(=O)C1CCC1C(=O)O)c1nc(-c2ccc(Cl)s2)cs1 (stereo not given),-,-,.,-,?
Cc1ccc(NC(=O)Cc2cccs2)cc1Cl,?,-,.,-,19µM
O=C(CCCN1C(=O)/C(=C/c2ccccc2Cl)SC1=S)NNC(=O)c1cccnc1,-,-,.,-,13µM
NC(C(=O)O)c1cccc(O)c1 (stereo not given),.,.,-,.,.
O=C(COc1cccc(NC(=O)c2ccccc2)c1)c1ccccc1,-,-,.,-,15.1µM
COc1ccc2c(c1)C(=O)[C@H](OC(=O)N[C@H](C)C1CCCCC1)[C@@H](c1ccc(OC)c(Br)c1)O2,.,.,-,.,.
COc1ccc(N=Cc2sc(O)c3ccccc23)cc1,1.6µM,?,2.8µM,-,3.8µM
O=C(N/N=C\c1cccc(Cl)c1)c1n[nH]c2c1CCCC2,0.71µM,2.5µM,13µM,?,1.7µM
COc1cccc(C(=O)CSc2nnc(-c3cc(OC)cc(OC)c3)o2)c1,-,-,-,-,-
COc1ccc(/C=C/C(=O)c2oc3ccc(F)cc3c2C)cc1,-,-,-,-,9.53µM
COc1ccc(-c2nc3sc(CCNC(=O)c4cc(OC)c(OC)c(OC)c4)c(C)n3n2)cc1,.,.,.,.,11µM
Cc1nc2ccc(C(=O)OCc3ccccc3Br)cc2nc1C,1.1µM,3.2µM,-,?,12µM
CC(=O)NNc1ncnc2c1cnn2-c1ccc(C)c(Cl)c1,-,-,-,-,24µM
COc1ccc(NC(=O)CN2C(=O)CSc3ccc(S(=O)(=O)N(C)C)cc32)cc1Cl,.,.,.,.,-
COc1ccc2nc(NC(=O)Cc3ccc(OC)c(S(=O)(=O)N4CCOCC4)c3)sc2c1,-,-,-,-,24µM
CCOc1cc(/C=C2/COc3ccccc3C2=O)ccc1OCC(=O)N(C)C,-,-,-,-,-
CN(C)S(=O)(=O)c1cccc(NC(=O)c2ccc(N3CCCC3=O)cc2)c1,.,.,.,-,.
COc1ccc(OCC(=O)Nc2ccc(N3CCOCC3)cc2)cc1,-,-,-,-,-
CCOc1ccc(CCNCc2c(C(=O)O)c(C)n(Cc3ccccc3F)c2C)cc1,.,.,-,.,-
SMILES,Rab9 prom act,NPC1 prom act,SMN2 splice up,ELG1 genotoxic,FLuc modulator
O=C(COC(=O)c1ccccc1Br)NC1CCCC1,-,-,.,?,17µM
Cc1nc2oc3ccccc3c(=O)c2cc1C(=O)O,-[1.84 µM],-,.,-,-
Cc1ccsc1/C=N/n1cnnc1,-,-,.,-,-
COC(=O)c1c(-c2ccccc2)csc1NC(=O)c1ccco1,?,2.8µM,-,2.3µM,5.4µM
CCCCC(=O)OCC(=O)Nc1ccc(SC(F)F)cc1,-,-,-,-,21.3µM
COc1ccc(/C=C/C(=O)c2ccc(O)cc2O)cc1,.,.,-,.,.
Cc1ccc(C(=O)O[C@H](C(=O)O)[C@@H](OC(=O)c2ccc(C)cc2)C(=O)O)cc1 (tested in a mixture with another compound),-,-,-,.,.
O=C(COC(=O)COc1ccccc1[N+](=O)[O-])Nc1ccc2c(c1)OCO2,.,.,.,-,.
Cc1ccc(-n2nc3ccc(NC(=O)c4cccc([N+](=O)[O-])c4C)cc3n2)cc1,-,-,-,-,?
Cc1cccc(N=Nc2ccc(O)c3ncccc23)c1,-,-,-,11.6µM,10.7µM
Cc1cc(C(=O)Nc2cccc(F)c2)c2c(C)nn(-c3cccc(Cl)c3C)c2n1,.,.,.,.,-
CC(C)=C1C(=O)C(c2ccccc2)=C2CN3C(=O)N(CCc4ccccc4)C(=O)[C@]3(C)[C@H]21,.,.,-,.,.
Nc1cccc(-c2cn3cc(C(F)(F)F)cc(Cl)c3n2)c1,1.6µM,1µM,7.9µM,?,1.9µM
COc1cc(/C=N/NC(=O)c2cccs2)ccc1O,?,-,.,21µM,11µM
NNC(=O)c1ccccc1OCc1ccccc1,-,-,.,-,-
CC(C)C[C@@H](CC(=O)N[C@@H](CCC(=O)O)CC(=O)O)NC(=O)[C@@H]1CCCC[C@H]1NC(=O)C[C@@H](NC(=O)C[C@H](Cc1c[nH]c2ccccc12)NC(=O)[C@@H]1CNCC[C@H]1N)C(C)C,.,.,-,.,.
O=C(N/N=C/c1cccs1)c1[nH]ncc1Br,4µM,3.5µM,.,16µM,21µM
COc1ccc(CCNC(=O)CCc2c(C)nc3c4c(C)cc(C)nc4nn3c2C)cc1OC,.,.,-,.,-
NC(N)=N/N=C/c1ccccc1OC(F)F,-,-,-,-,-
CCOC(=O)N1CCC(NC(=O)c2cnn(-c3ccc(C)cc3)c2-n2cccc2)CC1,.,.,.,.,-
CNC(=S)NCCc1ccccc1,-,-,.,-,-
COc1ccc(COc2cccc(C=O)c2)cc1,?,?,.,-,24µM
Cc1ccc(NC(=O)c2c(C)nc3ccccn23)cc1C,1.78µM,3.16µM,12.6µM,-,8.49µM
CNc1nnc(-c2cc3cc(Cl)ccc3oc2=O)s1,?,?,?,18.4µM,?
CCc1ccc(OCC(=O)O/N=C(\N)c2ccncc2)cc1,-,-,.,?,?
SMILES,Rab9 prom act,NPC1 prom act,SMN2 splice up,ELG1 genotoxic,FLuc modulator
CCc1ccc(Nc2nnc(SCC(=O)NCCN3C(=O)CSC3=O)s2)cc1,?,-,11µM,?,1.9µM
Cc1coc2cc3oc(=O)c(CC(=O)NCCc4ccccc4)c(C)c3cc12,.,.,-,.,-
CCOc1cc(C=O)ccc1OCCSc1ccc(C)cc1,-,-,-,-,-
O=C(Oc1ccc2ccccc2c1Br)N1CCCCCC1,0.63µM,0.5µM,11µM,?,1.3µM
CCc1ccccc1Nc1nn2c(=O)c3ccc(C(=O)NCCC4=CCCCC4)cc3nc2s1,.,.,.,.,-
O=C(N/N=C/c1ccncc1)c1ccc2c(c1)OCO2,-,-,?,-,27µM
Cc1cccc(-n2c(SCC(=O)Nc3ncc(Cl)cc3Cl)nc3ccccc32)c1,-,-,-,-,-
Cc1c(C(=O)Nc2ccc(Cl)cn2)oc2ccccc12,-,-,?,?,-
COCCNC(=O)c1ccc2nc(CCc3ccccc3)oc2c1,.,.,.,.,-
O=C(Nc1ccccc1F)c1ccc(CSc2ccccc2)o1,-,-,-,?,17µM
O=C(Nc1ccc(F)cc1)c1ncn(-c2ccccc2)n1,.,.,14.1µM,.,10.7µM
CCOc1ccc2nc(N3C(=O)/C(=C/c4ccccc4)NC3=S)sc2c1,?,?,.,?,6.01µM
